Experimental data reported in ChEMBL document CHEMBL1157539, “Thousands of chemical starting points for antimalarial lead identification” (Nature, 2010).

System: Plasmodium falciparum
Assay: GSK_TCMDC: Inhibition of Plasmodium falciparum Dd2 in whole red blood cells, using parasite LDH activity as an index of growth. Test compounds present at 2uM
Type: functional

SMILES | Inhibition
COc1cc(-c2cc3cc(Cl)c(Cl)cc3[nH]2)ccc1C(=O)NC1CCN(Cc2ccccc2)CC1.O=C(O)C(F)(F)F | 100%
CC(C)(C)NCCN(Cc1ccc(-c2ccc(C(F)(F)F)cc2)cc1)C(=O)Cn1c(CCc2cccc(F)c2F)nc(=O)c2c1CCC2.O=C(O)C(O)C(O)C(=O)O | 48%
O=C(Nc1ccc([N+](=O)[O-])cc1)Nc1cc(OCC(F)(F)F)cc(OCC(F)(F)F)c1 | 100%
O=C(O)C(F)(F)F.OCC1CCN(Cc2cccc(-c3ccc(-c4nc5cc(C(F)(F)F)ccc5[nH]4)s3)c2)CC1 | 90%
COc1ccc(NC(=O)Nc2ccc(Nc3nc(C)cc(N4CCCC4)n3)cc2)cc1 | 100%
O=c1c2ccc(F)cc2sn1-c1ccc(Cl)cc1 | 11%
CN1CCC(N2CCN(Cc3ccc(-c4cccc(-c5nc6cc(F)ccc6[nH]5)c4)cc3)CC2)CC1.O=C(O)C(F)(F)F | 99%
CCc1nc(N)nc(N)c1-c1ccc(F)c(F)c1 | 0%
Nc1cc2c(C3CCN(CC4CCN(C(=O)/C=C/c5ccc(Cl)c(Cl)c5)CC4)CC3)c[nH]c2cn1 | 94%
CN(C)c1ccc(C2(c3ccccc3)N=C(N)N(CCCc3ccccc3)C2=O)cc1.O=C(O)C(F)(F)F (stereo unspecified) | 97%
Cc1cc(-c2cccc(CNC3CCN(C)CC3)c2)ccc1S(=O)(=O)NC1CCC1.O=C(O)C(F)(F)F | 96%
Cc1cccc2nc(-c3ccc(-c4ccc(CN5CCCCC5CO)cc4)cc3)[nH]c12.O=C(O)C(F)(F)F (stereo unspecified) | 76%
COc1ccc2nccc([C@@H](O)CN3CCC(NCc4cc5cc(Cl)ccc5[nH]4)CC3)c2c1.O=C(O)C(=O)O | 64%
Br.CN1C(=O)C(=O)N(CCCCCONC(=N)N)C1=S | 1%
CC(C)CN(C)Cc1ccc(-c2ccc(-c3nc4ccccc4[nH]3)s2)cc1 | 76%
CC1(C)N=C(N)N=C(N)N1c1ccc(Oc2ccc(Cl)cc2)c(Cl)c1 | 20%
C=CCOc1cccc2c1CCN(CCN1CCC(NC(=O)c3ccc(-c4ccc(Cl)cc4)cc3)CC1)C2 | 22%
O=[N+]([O-])c1cccc(-n2nc(NCc3ccc(Cl)cc3)nc2-c2ccc(F)c(C(F)(F)F)c2)c1 | 93%

SMILES | Inhibition
CCCNC(=O)C1CCN(C(c2ccccc2)c2ccc(Cl)c(Cl)c2)CC1 (stereo unspecified) | 90%
CCCCCCCCN1CCCN(C(=O)c2cccc(NC(=O)Nc3ccc4ccccc4c3)c2)CC1.O=C(O)C(F)(F)F | 39%
Cl.NC(=O)c1sc(-n2cnc3ccc(OCC4CCNCC4)cc32)cc1OCc1ccccc1C(F)(F)F | 62%
CCOC(=O)C(NC(=O)Cc1ccccc1)C(C)C (stereo unspecified) | 98%
COc1ccc(C2CCN(CCCCNC(=O)c3ccc(NC(=O)c4ccc(Cl)cc4)cc3)CC2)c(OC)c1.Cl | 95%
CCOC(=O)CCCOc1cc(Cc2cnc(N)nc2N)cc(OC)c1OC | 3%
CC(Oc1ccc(Cl)cc1)C(=O)Nc1cc(C(F)(F)F)ccc1N1CCOCC1 (stereo unspecified) | 97%
CCOc1ccc2[nH]c(C)cc(=NN=Cc3cccc(F)c3)c2c1 | 23%
CC(=O)Nc1nc(C(=O)Nc2cccc(-c3cccc(-c4nc5cccc(C)c5[nH]4)c3)c2)cs1 | 94%
COCCNCc1ccc(-c2ccc(CNC3CCN(Cc4ccccc4)CC3)cc2)cc1.O=C(O)C(F)(F)F | 61%
O=C(/C=C/c1ccc(Cl)c(Cl)c1)NCCCCCN1CCC(NC(=O)Nc2ccc(Cl)c(Cl)c2)CC1 | 1%
COc1cc(Cc2cnc(N)nc2N)cc(OCCCCCCN2C(=O)c3ccccc3C2=O)c1OC | 3%
Cc1cc2nc(-c3ccc(C(=O)NC4CCN(Cc5ccccc5)CC4)s3)[nH]c2cc1C | 82%
CC(=O)N(C)C1CCN(Cc2ccc(-c3cccc(-c4nc5cc(F)ccc5[nH]4)c3)cc2)C1.O=C(O)C(F)(F)F (stereo unspecified) | 79%
CC(C)c1ccc(NC(=O)c2ccc(C(=O)NC3CCN(Cc4ccsc4)C3)cc2)cc1.O=C(O)C(F)(F)F (stereo unspecified) | 28%
CCN(CC)CCN(CCN(CC)CC)c1ccc2c(c1)Sc1c(Cl)ccc(Cl)c1S2.Cl | 94%
O=C(O)C(F)(F)F.Oc1ccc(CCNc2nc(NCc3cccc(-c4cc(C(F)(F)F)ccc4Cl)c3)nc(N3CCNCC3)n2)cc1 | 8%
CCN1CCC(N(Cc2ccc(-c3ccc(C(F)(F)F)cc3)cc2)C(=O)Cn2c(CCc3cccc(F)c3F)cc(=O)c3c2CCCC3)CC1.O=C(O)C(O)C(O)C(=O)O | 96%
